# “And” between values parts separate entries of the source, which are not always exact repeats. Equal entries are not always repeated. Records with an inconclusive call do not appear. The source made the active and inactive calls.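 How the source made its calls, unless noted: active means thallium flux through the channel raised or lowered by more than 3 SD from vehicle-only wells, actives on both sides; inactive means the rest.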
# Assays:
# [1] = molecular target: ATP-dependent translocase ABCB1 (Homo sapiens) (UniProt P08183); assay: MDR1 (ABCB1) efflux transporter inhibition, cell-based (AID 377; in the data active means fluorescence slope change above about 50%); conditions: MDR1-expressing cells, fluorescent substrate accumulation slope; stronger effect = higher value; concentration not given here
# [2] = hESC survival regulators, cell-based (AID 493140; call rule not given here;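 further: cells exposed to compounds for four days before counting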); conditions: human embryonic stem cell survival screen; stronger effect = higher value
# [3] = liver-stage malaria parasite growth inhibition, primary screen, cell-based, HepG2, luciferase luminescence, HepG2 viability (AID 624349; in the data active means parasite load remaining mostly below about 12%, no sharp cut-off; inactive means mostly above about 10%;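 further: 100% = mean of DMSO negative control wells on the same plate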); conditions: P. berghei liver stage in HepG2, luciferase luminescence, concentration not given here; parasite load remaining: stronger effect = lower value; viability: measured here: HepG2 viability without parasites
# [4] = Cy5 fluorescence interference with SSB-bound oligo, artefact control for HCV NS3 helicase inhibitor project, biochemical, NIH Clinical Collection, E. coli SSB (AID 743268; call rule not given here)
# [5] = test system: Hepatitis C virus NS3 helicase; assay: HCV NS3 helicase inhibitors, primary screen, biochemical, fluorescence polarization, NIH Clinical Collection (AID 743270; call rule not given here); conditions: NS3 helicase binding to Cy5-dT15 DNA, stronger effect = higher value, concentration not given here
# [6] = molecular target: Single-stranded DNA-binding protein (Escherichia coli (strain K12)) (UniProt P0AGE0); assay: E. coli SSB displacement from DNA, counter-screen for HCV NS3 helicase inhibitor project, biochemical, fluorescence polarization, NIH Clinical Collection (AID 743271; in the data active means inhibition above about 28%); conditions: stronger effect = higher value, concentration not given here
# [7] = fluorescence interference in NS3h assay format, artefact control for HCV NS3 helicase inhibitor project, biochemical, NIH Clinical Collection (AID 743272; call rule not given here;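 further: HCV NS3 helicase with a Cy5 labelled single stranded DNA probe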); conditions: fluorescence interference counterscreen, stronger effect = lower value
# [8] = stimulators of nuclear beta-catenin in C2C12, primary screen, imaging, WNT3A-conditioned medium, mouse C2C12, NPC library (AID 1117326; in the data active means nuclear beta-catenin stimulation mostly above about 4.2%, no sharp cut-off; inactive means mostly below about 10%); conditions: stronger effect = higher value
# [9] = stimulators of insulin release from INS-1E, primary screen, cell-based, 5 mM glucose, NPC library (AID 1117329;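 active means compound raises insulin release from rat beta cells at 5 mM glucose, no numeric limit stated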); conditions: rat INS-1E insulin secretion, at 10 µM, stronger effect = higher value
# [10] = growth inhibition of GSK3B-pretreated HCT116 cells – cell-based, CellTiter-Glo, 0.2 to 20 µM (AID 1117336;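 active means compounds lowering colon cancer cell viability after pretreatment blocking the GSK3B kinase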); conditions: HCT116 viability after GSK3B inhibitor, at 20 µM, stronger effect = higher value
# [11] = inhibition of endothelial tube formation, primary screen, imaging, VEGF stimulated, CD31 staining, tube area, NPC library (AID 1117340;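 active means compound that reduces growth-factor-driven endothelial tube area in a mixed cell culture, no cutoff stated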); conditions: VEGF-stimulated ADSC/ECFC co-culture, at 10 µM, stronger effect = higher value
# [12] = glucagon-like peptide 1 release enhancers, primary assay, NCI-H716 cell line, NPC library (AID 1117341;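 active means compound raises GLP1 secretion from the human gut endocrine cells, with no numeric limit stated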); conditions: NCI-H716 cells, at 10 µM, stronger effect = higher value
# [13] = HCT116 colon cancer cell growth inhibition, primary screen, CellTiter-Glo luminescence, NPC library (AID 1117342;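 active means compounds that lower survival of HCT116 colon cancer cells in the luminescence readout, no numeric limit stated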); conditions: at 20 µM (top of the series)
# [14] = CellTiter-Glo luminescent readout of SW480 viability loss, NPC library primary (AID 1117343;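 active means compounds that lower viability of the colon cancer cells in the luminescence readout, with no numeric limit stated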); conditions: CellTiter-Glo luminescence; at 20 µM (top of the series)
# [15] = decreased DLD-1 cellular survival, CellTiter-Glo luminescent readout, NPC compound collection, primary HTS (AID 1117346;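 active means compounds that lower survival of DLD-1 colon cancer cells in the luminescence readout, no cutoff given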); conditions: DLD-1 viability, CellTiter-Glo luminescence; at 20 µM (top of the series)
# [16] = molecular target: 6-phosphogluconate dehydrogenase, decarboxylating (Homo sapiens) (UniProt P52209); assay: 6PGD enzyme inhibitors, primary screen, biochemical, human, recombinant enzyme, NADPH absorbance (AID 1159550;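 active means at least 20% inhibition of 6-phosphogluconate dehydrogenase activity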); conditions: recombinant 6PGD, NADPH absorbance 341 nm; at 10 µM; stronger effect = higher value
# [17] = growth inhibition of DIPG glioma cells, dose response, cell-based, SU-DIPG-XIII, MIPE4.0, CellTiter-Glo, qHTS (AID 1347061; cut-off not given, nearly all actives have AC50 up to about 37 µM;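 further: cells exposed to compound for 48 hours before readout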); conditions: SU-DIPG-XIII viability, CellTiter-Glo ATP luminescence
# [18] = growth inhibition of DIPG glioma cells, dose response, cell-based, JHH-DIPG-1, MIPE4.0, CellTiter-Glo, qHTS (AID 1347062; cut-off not given, nearly all actives have AC50 up to about 27 µM); conditions: JHH-DIPG-1 viability, CellTiter-Glo ATP luminescence
# [19] = growth inhibition of DIPG glioma cells, dose response, cell-based, SU-DIPG-XIII, MIPE5.0, CellTiter-Glo, qHTS (AID 1347064; cut-off not given, nearly all actives have AC50 up to about 23 µM); conditions: SU-DIPG-XIII viability, CellTiter-Glo ATP luminescence
# [20] = viability loss in pontine glioma line – cell-based, SU-DIPG-XXV, MIPE5.0, CellTiter-Glo, qHTS, dose response (AID 1347065; cut-off not given, nearly all actives have AC50 up to about 26 µM;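 further: cells exposed to compound for 48 hours before ATP readout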); conditions: CellTiter-Glo ATP luminescence
# [21] = SU-DIPG-VI glioma cell viability, MIPE4.0 library, CellTiter-Glo luminescence, qHTS (AID 1347066; cut-off not given, nearly all actives have AC50 up to about 30 µM;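 further: cells exposed to compound for 48 hours before readout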); conditions: CellTiter-Glo ATP luminescence
# [22] = SU-DIPG-XXV glioma cell viability, MIPE5.0 library, qHTS (AID 1347068; cut-off not given, nearly all actives have IC50 up to about 30 µM)
# [23] = sensitizers of A549 cells to miR-34 induction, primary screen, imaging, A549 dox-inducible miR-34, nuclei and caspase counts (AID 1347080;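 active means compounds whose cell count with miR-34 switched on is under 0.7 times the count with it off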); conditions: A549 miR-34 inducible, Hoechst nuclei count, 48 h
# [24] = survival rescue of mitochondrial mutant cells in low glucose, primary screen, MELAS cybrids, Rieske KO mouse fibroblasts, CellTiter-Glo (AID 1508586;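 active means mean z-score across replicates of 1.96 or higher in either the MELAS or the Rieske mutant cell line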;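 further: z relative to plate mean and SD of compound and empty wells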)
# [25] = molecular target: NAD(+) hydrolase SARM1 (Homo sapiens) (UniProt Q6SZW1); assay: SARM1 TIR NADase inhibitors, cell lysate, NAD-Glo luminescence (AID 1508614;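 active means compound whose remaining NAD level is above about 45 nM, limit read from the data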); conditions: SAM-TIR HEK293T lysate NADase, at 1 µM, stronger effect = higher value
# [26] = molecular target: Mitogen-activated protein kinase 7 (Homo sapiens) (UniProt Q13164); assay: ERK5 transactivation activators in reporter cells, primary screen, cell-based, HTS (AID 1508626;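 active means luciferase signal above three times the same-plate solvent-only control wells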;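 further: luciferase driven by Gal4-ERK5 fusion binding five Gal4 sites before minimal TATA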); conditions: HeLa Gal4-ERK5 transactivation, 18 h, at 5 µM, stronger effect = higher value
# [27] = viability rescue of complex I mutant cybrids, primary screen, cell-based, galactose medium, ATP luminescence (AID 1645843;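 active means z-score of at least 1.8 in each of two replicates, scored against plate mean and spread of sample wells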;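 further: positive z means more ATP and so rescue of galactose-driven cybrid death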); conditions: complex I mutant cybrid cells, 72 h, stronger effect = higher value
# F380Y = assay: modulators of BK channel variants, profiling panel, selectivity assay, cell-based, U2OS BacMam, thallium flux, beta subunits (AID 1259406); conditions: at 30 µM;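 further: initial slope of Thallos dye fluorescence rise after thallium is added; log ratio against the mean of 0.3% DMSO vehicle wells on the same plate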
# F380Y/beta1 = assay: as above; conditions: at 30 µM
# F380Y/beta2Delta = assay: as above; conditions: at 30 µM
# F380Y/beta4 = assay: as above; conditions: at 30 µM
# [28] = molecular target: Calcium-activated potassium channel subunit alpha-1 (Homo sapiens) + Leucine-rich repeat-containing protein 26 (Homo sapiens) (UniProt Q12791+Q2I0M4); assay: as above; conditions: F380Y/Slo1WT/gamma1, at 30 µM
# R275C = assay: as above; conditions: at 30 µM
# R275C/beta1 = assay: as above; conditions: at 30 µM
# R275C/beta2Delta = assay: as above; conditions: at 30 µM
# R275C/beta4 = assay: as above; conditions: at 30 µM
# R275C/Slo1WT/beta2 = assay: as above; conditions: at 30 µM
# Mitogen-activated protein kinase 7 (Homo sapiens), sequence (Q13164 whole entry, looked up, the tested form may be a part): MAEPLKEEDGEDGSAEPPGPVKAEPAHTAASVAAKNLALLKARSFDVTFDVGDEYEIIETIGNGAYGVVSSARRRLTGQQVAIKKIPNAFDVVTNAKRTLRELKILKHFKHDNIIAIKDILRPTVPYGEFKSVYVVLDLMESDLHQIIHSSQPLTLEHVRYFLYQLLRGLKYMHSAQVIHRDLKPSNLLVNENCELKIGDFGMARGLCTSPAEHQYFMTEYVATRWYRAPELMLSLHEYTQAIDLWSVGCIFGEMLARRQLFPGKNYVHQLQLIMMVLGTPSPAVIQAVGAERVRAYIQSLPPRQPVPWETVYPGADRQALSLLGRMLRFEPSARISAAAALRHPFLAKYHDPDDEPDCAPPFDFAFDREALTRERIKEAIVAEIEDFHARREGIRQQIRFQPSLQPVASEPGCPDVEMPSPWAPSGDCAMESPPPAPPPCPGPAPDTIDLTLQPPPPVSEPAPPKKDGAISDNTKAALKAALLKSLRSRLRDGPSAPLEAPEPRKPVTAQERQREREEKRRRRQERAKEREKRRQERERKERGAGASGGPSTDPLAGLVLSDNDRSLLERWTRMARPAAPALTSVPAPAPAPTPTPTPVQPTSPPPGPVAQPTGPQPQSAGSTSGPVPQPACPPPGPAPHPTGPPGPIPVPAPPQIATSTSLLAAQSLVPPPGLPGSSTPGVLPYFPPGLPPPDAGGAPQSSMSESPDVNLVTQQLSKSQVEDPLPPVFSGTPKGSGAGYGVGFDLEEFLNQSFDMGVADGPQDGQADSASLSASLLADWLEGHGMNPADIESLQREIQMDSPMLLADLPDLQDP
# NAD(+) hydrolase SARM1 (Homo sapiens), sequence (Q6SZW1 whole entry, looked up, the tested form may be a part): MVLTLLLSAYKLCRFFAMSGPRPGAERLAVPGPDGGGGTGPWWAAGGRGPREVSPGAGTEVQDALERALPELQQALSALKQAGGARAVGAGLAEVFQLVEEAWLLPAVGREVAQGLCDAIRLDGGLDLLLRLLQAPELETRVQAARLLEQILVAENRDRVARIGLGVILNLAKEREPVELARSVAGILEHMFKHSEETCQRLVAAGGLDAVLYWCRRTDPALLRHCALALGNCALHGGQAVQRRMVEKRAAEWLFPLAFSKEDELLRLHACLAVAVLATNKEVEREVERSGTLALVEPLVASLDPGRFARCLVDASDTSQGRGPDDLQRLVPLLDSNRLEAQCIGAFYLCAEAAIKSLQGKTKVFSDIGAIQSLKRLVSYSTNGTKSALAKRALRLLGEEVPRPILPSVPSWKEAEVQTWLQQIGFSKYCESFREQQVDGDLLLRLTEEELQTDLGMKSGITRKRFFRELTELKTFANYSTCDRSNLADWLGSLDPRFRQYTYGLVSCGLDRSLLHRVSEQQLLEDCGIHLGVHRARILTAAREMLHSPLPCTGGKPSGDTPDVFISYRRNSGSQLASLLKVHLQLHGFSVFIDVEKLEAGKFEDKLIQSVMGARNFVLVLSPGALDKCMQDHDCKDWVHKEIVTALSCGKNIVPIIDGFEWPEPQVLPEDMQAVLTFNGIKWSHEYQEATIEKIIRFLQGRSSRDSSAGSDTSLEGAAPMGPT
# Calcium-activated potassium channel subunit alpha-1 (Homo sapiens) + Leucine-rich repeat-containing protein 26 (Homo sapiens), sequence (Q2I0M4 whole entry, looked up, one chain of several): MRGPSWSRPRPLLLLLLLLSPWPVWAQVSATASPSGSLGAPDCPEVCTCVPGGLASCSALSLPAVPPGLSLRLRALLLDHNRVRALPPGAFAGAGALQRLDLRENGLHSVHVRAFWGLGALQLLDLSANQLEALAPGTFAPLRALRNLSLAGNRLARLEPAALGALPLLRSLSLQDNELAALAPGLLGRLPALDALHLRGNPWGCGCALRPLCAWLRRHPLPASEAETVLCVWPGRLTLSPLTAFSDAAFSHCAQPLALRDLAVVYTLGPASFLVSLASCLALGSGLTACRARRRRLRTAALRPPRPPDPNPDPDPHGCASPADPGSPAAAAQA
# 6-phosphogluconate dehydrogenase, decarboxylating (Homo sapiens), sequence (P52209 whole entry, looked up): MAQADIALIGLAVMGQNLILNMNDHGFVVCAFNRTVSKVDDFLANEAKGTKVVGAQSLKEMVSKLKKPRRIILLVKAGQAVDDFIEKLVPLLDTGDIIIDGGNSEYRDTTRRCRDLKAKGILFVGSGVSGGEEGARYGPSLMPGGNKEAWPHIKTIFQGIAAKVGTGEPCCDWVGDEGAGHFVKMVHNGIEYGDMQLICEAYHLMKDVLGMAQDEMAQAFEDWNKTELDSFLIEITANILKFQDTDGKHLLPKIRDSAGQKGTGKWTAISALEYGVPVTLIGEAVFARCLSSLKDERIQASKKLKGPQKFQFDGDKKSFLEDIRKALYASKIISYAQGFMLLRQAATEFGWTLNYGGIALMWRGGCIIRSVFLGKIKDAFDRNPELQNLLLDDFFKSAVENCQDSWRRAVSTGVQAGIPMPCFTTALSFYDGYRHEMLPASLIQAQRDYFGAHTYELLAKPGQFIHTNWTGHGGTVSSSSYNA
# ATP-dependent translocase ABCB1 (Homo sapiens), sequence (P08183 whole entry, looked up): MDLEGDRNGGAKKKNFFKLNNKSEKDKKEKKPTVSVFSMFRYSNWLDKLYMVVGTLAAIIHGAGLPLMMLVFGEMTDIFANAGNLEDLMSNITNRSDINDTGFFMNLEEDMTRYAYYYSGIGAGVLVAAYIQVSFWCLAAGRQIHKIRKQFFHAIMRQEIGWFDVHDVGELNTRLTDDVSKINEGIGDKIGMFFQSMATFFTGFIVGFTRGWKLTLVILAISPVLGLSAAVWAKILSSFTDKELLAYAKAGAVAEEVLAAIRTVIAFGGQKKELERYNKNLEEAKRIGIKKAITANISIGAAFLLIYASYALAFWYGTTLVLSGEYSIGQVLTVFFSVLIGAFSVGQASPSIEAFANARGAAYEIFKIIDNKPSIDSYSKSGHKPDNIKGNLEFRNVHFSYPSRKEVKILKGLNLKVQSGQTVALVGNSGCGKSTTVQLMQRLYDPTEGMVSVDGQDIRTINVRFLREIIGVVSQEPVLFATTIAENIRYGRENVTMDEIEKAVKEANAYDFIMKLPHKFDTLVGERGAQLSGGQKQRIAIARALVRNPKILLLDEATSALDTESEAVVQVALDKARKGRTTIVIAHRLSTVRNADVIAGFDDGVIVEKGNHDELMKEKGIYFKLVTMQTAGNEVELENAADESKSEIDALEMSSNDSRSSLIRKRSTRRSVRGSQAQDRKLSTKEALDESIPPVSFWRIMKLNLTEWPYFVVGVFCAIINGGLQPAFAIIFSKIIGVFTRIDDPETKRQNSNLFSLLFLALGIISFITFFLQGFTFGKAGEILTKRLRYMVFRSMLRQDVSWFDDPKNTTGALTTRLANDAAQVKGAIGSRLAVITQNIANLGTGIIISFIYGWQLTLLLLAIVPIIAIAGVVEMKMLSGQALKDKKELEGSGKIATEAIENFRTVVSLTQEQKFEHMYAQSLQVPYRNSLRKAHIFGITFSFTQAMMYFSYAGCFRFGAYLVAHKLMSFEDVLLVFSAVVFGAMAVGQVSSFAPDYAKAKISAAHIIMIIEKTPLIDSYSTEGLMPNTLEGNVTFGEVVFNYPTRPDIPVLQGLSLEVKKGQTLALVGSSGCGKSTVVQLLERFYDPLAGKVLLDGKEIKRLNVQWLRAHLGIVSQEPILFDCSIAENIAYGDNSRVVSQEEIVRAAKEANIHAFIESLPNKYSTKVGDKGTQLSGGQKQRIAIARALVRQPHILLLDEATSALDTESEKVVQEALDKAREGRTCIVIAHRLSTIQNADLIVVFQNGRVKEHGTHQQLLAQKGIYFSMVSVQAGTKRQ
smiles,measurement,setting,value
CC(=O)OCC(=O)[C@@]12OC(C)(C)O[C@@H]1C[C@H]1[C@@H]3C[C@H](F)C4=CC(=O)C=C[C@]4(C)[C@@]3(F)[C@@H](O)C[C@@]12C,fluorescence slope change,[1],14.5% (inactive)
same,survival,[2],3.25 (inactive)
same,parasite load remaining,[3],84.8% (inactive) and 108% (inactive)
same,viability,[3],105% and 96.2%
same,fluorescence ratio,[4],1.05 (inactive)
same,inhibition,[5],4.09% (inactive)
same,inhibition,[6],-1.24% (inactive)
same,fluorescence ratio,[7],1.01 (inactive)
same,nuclear beta-catenin stimulation,[8]; at 10 µM,1.1% (inactive)
same,nuclear beta-catenin stimulation,"[8]; stimulation, at 2 µM",2.1%
same,insulin secretion stimulation,[9],0.2% (inactive)
same,viability decrease,[10],-25.9% (inactive)
same,tube area decrease,[11],30.9% (inactive)
same,GLP1 secretion stimulation,[12],0.7% (inactive)
same,inhibition of viability,[13],20.4% (inactive)
same,viability decrease (inhibition),[14],-2.3% (inactive)
same,viability decrease (inhibition),[15],-3.8% (inactive)
same,inhibition,[16],-0.585% (inactive)
same,outcome,[17],inactive
same,outcome,[18],inactive
same,outcome,[19],inactive
same,outcome,[20],inactive
same,outcome,[21],inactive
same,outcome,[22],inactive
same,fold change,"[23]; stronger effect = lower value, cell number ratio, induced over uninduced",0.945 (inactive) and 0.813 (inactive)
same,fold change,[23]; measured here: relative caspase fold change +Dox/-Dox,2.11 and 1.02
same,cell count,"[23]; measured here: total cells with miR-34 induction, stronger effect = lower value",7270 and 6260
same,cell count,[23]; measured here: total cells without miR-34 induction,7700 and 7690
same,z-score,"[24]; MELAS cybrid survival, CellTiter-Glo 48 h, stronger effect = higher value",0.454 (inactive)
same,z-score,"[24]; Rieske KO mouse fibroblast survival, CellTiter-Glo 72 h",1.02
same,remaining NAD,[25],10 nM (inactive)
same,luciferase signal,[26],260 AU (active)
same,z-score,[27],0.355 (inactive)
same,log fold change Tl+ flux,F380Y,0.00343 (inactive)
same,log fold change Tl+ flux,F380Y/beta1,0.0412 (inactive)
same,log fold change Tl+ flux,F380Y/beta2Delta,-0.00446 (inactive)
same,log fold change Tl+ flux,F380Y/beta4,0.048 (inactive)
same,log fold change Tl+ flux,[28],0.00932 (inactive)
same,log fold change Tl+ flux,R275C,-0.038 (inactive)
same,log fold change Tl+ flux,R275C/beta1,-0.00722 (inactive)
same,log fold change Tl+ flux,R275C/beta2Delta,-0.0403 (inactive)
same,log fold change Tl+ flux,R275C/beta4,0.0407 (inactive)
same,log fold change Tl+ flux,R275C/Slo1WT/beta2,0.0498 (inactive)

# Source: PubChem BioAssay
